An excerpt weighted towards active compounds, which were near 2% of everything screened.
Jurkat NFkB inh: lowers PMA/ionomycin-induced NF-kB signal in Jurkat cells; actives 0.53% (n = 330,000); PMA/ionomycin-induced NF-kB luciferase reporter, luminescence; inhibition, % at 4 µM; in the data active = inhibition above about 50%
Calb FLC: C. albicans growth modulation with fluconazole; C. albicans CaCi-2 (fluconazole-resistant clinical isolate) + fluconazole, Alamar Blue growth, 48 h; growth inhibition, % (no concentration beside the values); actives 0.57% (n = 300,000);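 active = growth inhibition above about 58% in most replicates, limit read from the data, passing the limit was not always enough; inconclusive = exactly half the replicates above a set limit; inactive = most replicates below a set limit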;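 also: all wells also contain fluconazole at 8 µg/ml as a sub-toxic cotreatment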
Shn3 inh set2: Schnurri-3 reporter inhibition in Clone20 osteoblasts | Clone20 osteoblast Shn3 3'UTR firefly luciferase, 24 h | actives 0.52% (n = 360,000) | inhibition, % at 12.5 µM;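 active = mean inhibition of at least 75% with every replicate also reaching 75%; inconclusive = mean inhibition at least 75% but some replicate below; inactive = mean inhibition below 75%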
697 NFkB inh: lowers PMA/ionomycin-induced NF-kB signal in 697 B cells. 697 B-cell NF-kB luciferase reporter, 16 h. actives 0.33% (n = 330,000). inhibition, % at 4 µM; in the data active = inhibition above about 35%
Beta cell apopt: beta cell apoptosis inhibition | INS-1E cytokine-induced death, ATP luminescence, 48 h; percent of positive-control rescue, neutral wells zero | actives 0.8% (n = 300,000) | protection from apoptosis, % (concentration not given with the values);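 active = Every replicate reaches about 75%, or at least half do and their mean reaches it too, limit read from the data; inconclusive = At least half of replicates reach the limit but their mean does not; inactive = Under half of replicates reach the limit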;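 also: higher means more ATP so stronger rescue from cytokine killing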
Each line names hits and unclear results; the compound was inactive in the other large screens.

Cc1nc2ccc(NC(=O)c3cc(S(=O)(=O)N(C)c4ccccc4)ccc3Cl)cc2s1	Beta cell apopt 80 (no result: Jurkat NFkB inh, 697 NFkB inh)
COc1ccc(NC(=O)CCCOc2ccc(C)cc2)cc1S(=O)(=O)N1CCCCC1	none (no result: Jurkat NFkB inh, Calb FLC, 697 NFkB inh, Beta cell apopt)
CSc1nc2ncncc2[nH]1	none (no result: Jurkat NFkB inh, Calb FLC, 697 NFkB inh, Beta cell apopt)
Oc1ccccc1Nc1nc(NCc2ccco2)c2ccccc2n1	none
O=C1/C(=C\c2cc([N+](=O)[O-])ccc2O)SC(=S)N1Cc1ccc(Cl)cc1	Calb FLC 85.5 (no result: Jurkat NFkB inh, 697 NFkB inh)
CCOC(=O)C1CCN(CCC(=O)Nc2ccc(F)cc2)CC1	Calb FLC 107
Cc1cc(Cl)ccc1-c1nc(NC(C)C)nc2ccsc12	none (no result: Jurkat NFkB inh, Calb FLC, 697 NFkB inh, Beta cell apopt)
Cc1ccc(C)c(-c2nnc(NC(=O)Cc3ccccc3)o2)c1	none
Cc1ccc(C(=O)NNC(=O)c2ccc(-n3cncn3)c([N+](=O)[O-])c2)cc1	none
COc1ccc(-c2cc(C(F)(F)F)nc(S(=O)(=O)CCCC(=O)Nc3cc(C)on3)n2)cc1OC	none (no result: Jurkat NFkB inh, 697 NFkB inh, Beta cell apopt)
CCOC(=O)C1CCCN(C(=O)c2cc(C)oc2C)CC1 (configuration not stated)	none (no result: Jurkat NFkB inh, Calb FLC, 697 NFkB inh, Beta cell apopt)
CCCOc1ccc(/C(O)=C2/C(=O)C(=O)N(CCOC)C2c2cccnc2)cc1 (configuration not stated)	none (no result: Shn3 inh set2)
CCOC(=O)C1(C(=O)OCC)C(C)CC(=O)N1c1ccccc1OC (configuration not stated)	none (no result: Jurkat NFkB inh, Calb FLC, 697 NFkB inh, Beta cell apopt)
COc1ccc(CCNc2c3ccccc3nc3ccccc23)cc1OC	Beta cell apopt 76.8
Cn1cccc1C(=O)NC(=O)COC(=O)c1ccc(S(C)(=O)=O)c([N+](=O)[O-])c1	Shn3 inh set2 98 (no result: Calb FLC)
C=CCc1cccc(/C=N/NC(=O)CNc2cccc3ccccc23)c1O	Calb FLC 92 (no result: Beta cell apopt)
Cc1cc(C)n(CCNC(=O)[C@H]2O[C@@H](n3ccc(=O)[nH]c3=O)[C@H](O)[C@@H]2O)n1	none (no result: Jurkat NFkB inh, Calb FLC, 697 NFkB inh, Beta cell apopt)
CC(C)c1cccc(C(C)C)c1NC(=O)OC1CCCCC1	none (no result: Jurkat NFkB inh, Calb FLC, 697 NFkB inh, Beta cell apopt)
CS(=O)(=O)c1nc(-c2ccco2)cc(C(F)(F)F)n1	Beta cell apopt 80 (no result: Shn3 inh set2)
O=C(CNc1ccc(F)cc1)N/N=C/c1c(O)ccc2ccccc12	Shn3 inh set2 91.5, Beta cell apopt 81.0
CC(=O)Nc1nc(C)c(-c2csc(Nc3cccc(C(C)=O)c3)n2)s1	Shn3 inh set2 86.3
COc1ccc2oc(C(=O)N(C)CCOc3ccccc3)c(C)c2c1	none
CCc1ccc(C(=O)NNc2cc(Cl)ccc2Cl)cc1	Beta cell apopt 91.9
COc1ccc(S(=O)(=O)N2CCCCCC2)cc1C(=O)Nc1ccc(C(=O)N(C)C)cc1	none (no result: Calb FLC, Beta cell apopt)
O=C(CCN1C(=O)/C(=C\c2ccccc2)SC1=S)Nc1ccc(C(=O)O)cc1	none
Cc1nn(Cc2c(Cl)cccc2Cl)c(C)c1NC(=O)c1cn(-c2ccccc2)nc1-c1ccccc1	Shn3 inh set2 88, Beta cell apopt 106
COc1cccc(/C=N/NC(=O)CNC(=O)/C=C\c2ccccc2)c1O	Shn3 inh set2 90
COC(=O)/C(=N\Nc1ccc(Cl)cc1)Sc1nnc(-c2ccc(OC)cc2)n1C	Calb FLC 84.1
COc1ccc(-c2nc(-c3ccc(NC(=O)c4ccncc4)cc3)no2)cc1OC	Shn3 inh set2 90.1 (no result: Beta cell apopt)
O=c1c(=NNc2ccccc2Cl)c(=O)c2ccccc12	none (no result: Jurkat NFkB inh, Calb FLC, 697 NFkB inh, Beta cell apopt)
O=C(Nc1ccc(F)cc1)c1nc(S(=O)(=O)Cc2ccccc2)ncc1Cl	Shn3 inh set2 94.5
CCOC(=O)C1=C(COC(=O)c2ccc(Cl)cc2[N+](=O)[O-])NC(=O)NC1C (configuration not stated)	none (no result: Beta cell apopt)
Cc1ccccc1CN1CC2=C(CCN(Cc3ccccc3)C2=O)N2CCN=C12	Shn3 inh set2 81.1 (no result: Jurkat NFkB inh, Calb FLC, 697 NFkB inh, Beta cell apopt)
Cc1ccc(S(=O)(=O)N2CCCCC2)cc1NC(=O)Cn1ncc(Cl)c(Cl)c1=O	Shn3 inh set2 100 (no result: Calb FLC)
CC(C)=CCC/C(C)=C/CNC(=O)C[C@H]1C[C@H](C(=O)N2CCOCC2)[C@@]2(C)c3[nH]c4cc(CCC(=O)N(C)C)ccc4c3CCN2C1=O	Shn3 inh set2 89 (no result: Jurkat NFkB inh, Calb FLC, Beta cell apopt)
COc1ccc(NS(=O)(=O)c2ccc(C(=O)N3CCCCCC3)cc2)cc1	Shn3 inh set2 82.4 (no result: Calb FLC)
COc1ccc2oc(=N)c(C(=O)Nc3ccccc3)cc2c1	none (no result: Calb FLC)
Cn1c(SCC(=O)Nc2ccc3c(c2)OCCO3)nnc1-c1ccncc1	none
CC1=NN(C(N)=S)C(=O)C1N=Nc1cccc2ccccc12 (configuration not stated)	Calb FLC 108 (no result: Jurkat NFkB inh, Shn3 inh set2, 697 NFkB inh)
C#CCN(C)Cc1ccccc1	Shn3 inh set2 86.1 (no result: Calb FLC)
O=C(CCCc1nc(-c2ccc(Cl)cc2)no1)NCC1CCCO1 (configuration not stated)	none (no result: Beta cell apopt)
CCn1nnnc1NC(=O)c1cc(Cl)c(OC)c(Cl)c1	Calb FLC 76.0
Cc1ccc(NC(=O)Nc2cccc([N+](=O)[O-])c2)cc1F	Beta cell apopt 93.0
COc1ccc(/C=C/C(=O)NC(=S)Nc2ccccc2C(=O)NC2CCCCC2)cc1	Calb FLC inconclusive, Beta cell apopt 79
COC(=O)Cc1ccc(OC2(C)CCN(Cc3ccc(-c4ccccn4)cc3)C2)cc1 (configuration not stated)	none (no result: Jurkat NFkB inh, Calb FLC, 697 NFkB inh, Beta cell apopt)
O=C(NN=Cc1ccccc1OC(F)F)c1ccc(NS(=O)(=O)c2cccs2)cc1	none (no result: Calb FLC)
CSc1ccc(S(=O)(=O)Nc2ccc(N3CCOCC3)c(Cl)c2)cc1	Beta cell apopt 103.9
C=CCc1cccc(/C=N/NC(=O)CNc2ccccc2)c1O	Beta cell apopt 90
O=C(Nc1ccc(Oc2ccc(NC(=O)Nc3ccc([N+](=O)[O-])cc3)cc2)cc1)Nc1ccc([N+](=O)[O-])cc1	Beta cell apopt 109.7
Cc1cccc(NC(=O)NC2CCCCCCC2)c1	Calb FLC 124
C(=C\c1ccco1)/c1nc2ccccc2[nH]1	none
O=S(=O)(O)c1cc(O)c2c(O)c(N=Nc3cc(Cl)ccc3O)c(S(=O)(=O)O)cc2c1	Calb FLC 84.8
COc1ccc(CC(=O)OCC(=O)Nc2c(C)n(C)n(-c3ccccc3)c2=O)cc1OC	none (no result: Calb FLC)
Cc1cccc(CS(=O)(=O)c2ncc(Cl)c(C(=O)NCc3ccccc3)n2)c1	Shn3 inh set2 95.3
CC(C)NC(=O)N(C)C[C@@H]1Oc2c(NC(=O)C3CCOCC3)cccc2C(=O)N([C@@H](C)CO)C[C@H]1C	none (no result: Calb FLC)
Oc1ccc(Nc2nc(-c3ccc4ccccc4c3)cs2)cc1	Beta cell apopt 84
N#Cc1ccccc1COc1cccc2c1CCCC2O (configuration not stated)	none
Cc1[nH]n(-c2ncc(-c3ccccc3)s2)c(=O)c1C(c1ccc(Cl)cc1)C(C#N)C#N (configuration not stated)	none
Cc1ccc(-c2cc(N)n[nH]2)cc1	none
COc1ccc(CNC(=O)CSc2nnc3c(n2)[nH]c2ccc(OC)cc23)cc1	none
CC1CC1C(=O)OCC(=O)Nc1ccc(S(=O)(=O)N2CCOCC2)cc1 (configuration not stated)	none (no result: Calb FLC)
CC(C)NC(=NCc1ccc(Cl)cc1Cl)Nc1ccccc1	none
Cc1cccc(/C=C\c2nc3ccccc3c(=O)[nH]2)c1	none
CCOC(=O)C1CCCN(S(=O)(=O)c2ccc(S(=O)(=O)N3CCCC3)cc2)C1 (configuration not stated)	Shn3 inh set2 87.9
COc1ccc(C(=O)N/N=C/c2cccc3cccnc23)cc1	Calb FLC inconclusive
CCn1nnnc1NC(=O)c1cccc(OC)c1	none
O=[N+]([O-])c1ccc(Sc2ccc(F)cc2)nc1	none
O=C1c2cccnc2C(=O)N1Cc1ccc(S(=O)(=O)N2CCN(c3ccccc3)CC2)cc1	none
O=[N+]([O-])c1c(C(Cl)Cl)nn(-c2ccc(Cl)cc2)c1N1CCCCC1	Calb FLC 81
CCOC(=O)c1c(C)[nH]c(C(=O)N/N=C\c2ccccc2O)c1C	Beta cell apopt 77 (no result: Jurkat NFkB inh, 697 NFkB inh)
